PV pol inh = poliovirus RdRp elongation inhibitors, primary screen, biochemical, fluorescence polarization, total intensity. Genome polyprotein (Poliovirus type 1 (strain Mahoney)), P03300. poliovirus polymerase elongation; stronger effect = lower value. % elongation, % (compound at 16.7 µg/mL). 0.66% of 150,000 active; in the data active = % elongation below about 90%
Mtb MbtI inh = MbtI salicylate synthase inhibitors, primary screen, biochemical, fluorescence intensity; purified MbtI enzyme, fluorescence intensity read-out; inhibition, % (no concentration beside the values); 0.89% of 100,000 active; AID 493033, 2011; in the data active = inhibition mostly above about 56%, no sharp cut-off; inactive = mostly below about 77%
Target sequence (P9WFX0 whole entry, looked up): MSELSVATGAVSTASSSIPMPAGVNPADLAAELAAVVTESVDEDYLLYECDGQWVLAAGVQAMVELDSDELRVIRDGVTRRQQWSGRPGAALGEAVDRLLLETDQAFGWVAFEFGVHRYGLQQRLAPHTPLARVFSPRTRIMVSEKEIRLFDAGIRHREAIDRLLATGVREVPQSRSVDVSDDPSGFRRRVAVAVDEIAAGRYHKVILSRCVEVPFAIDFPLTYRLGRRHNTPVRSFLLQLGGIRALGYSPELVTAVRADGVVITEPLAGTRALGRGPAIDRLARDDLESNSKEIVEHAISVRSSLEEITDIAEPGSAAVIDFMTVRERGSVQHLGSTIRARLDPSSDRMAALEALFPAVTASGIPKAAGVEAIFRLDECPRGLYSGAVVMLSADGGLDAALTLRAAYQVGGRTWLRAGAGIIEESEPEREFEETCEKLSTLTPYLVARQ
Mtb MenB inh = M. tuberculosis MenB inhibitors, primary screen, biochemical, absorbance; MenB enzyme assay, absorbance read-out; inhibition, % (no concentration beside the values); 0.43% of 100,000 active; AID 540299, 2011; in the data active = inhibition above about 21%, passing the limit was not always enough
Starred values were filed as active, the others as inactive; . = no result given. Shown are actives, neighbours in structure and some others; about 1.4% of the full set was active somewhere.

SMILES	PV pol inh	Mtb MbtI inh	Mtb MenB inh
O=S(=O)(Cc1ccccc1)c1nnnn1-c1ccccc1	.	-6	.
O=C(CSc1nnnn1C1CCCC1)N(c1ccccc1)C1CCCCC1	101	1	-14
CCOC(=O)CN1CC23C=CC(O2)C(C(=O)NCc2ccc(OC)cc2)C3C1=O (stereo not drawn)	104	8	-17
O=c1oc2c3c(ccc2c2ccccc12)OCN(Cc1ccccc1)C3	102	1	7
Cc1nc(CC(=O)N2CCN(C/C=C/c3ccccc3)CC2)cs1	106	-4	-12
O=C(CCSCc1cnn(-c2ccccc2)c1-n1cccc1)NCc1ccco1	101	9	5
O=S(=O)(CCc1ccccc1)c1ccccc1	100	-3	26*
Cc1n[nH]c(=O)c2c(NC(=O)COC(=O)CC3(Cc4nc5ccccc5s4)CCCC3)oc(C)c12	104	35	-11
COCCCn1c(=O)c2ccccc2n(CC(N)=O)c1=O	101	58	28*
COc1ccc(CC(=O)N(C)Cc2cccc(OC)c2OC)cc1	104	-6	-23
CCOc1ccc(NC(=O)c2cc3ccccc3o2)cc1OCC	103	18	-29
CC(C(=O)N1CCc2ccccc21)N1CCN(S(=O)(=O)/C=C/c2ccccc2)CC1 (stereo not drawn)	106	-2	-18
COC(=O)C1=C(N)OC2=C(C(=O)CCC2)C1c1ccc(OC)cc1 (stereo not drawn)	101	4	37*
CC(=O)NCc1ccco1	102	-8	-5
CCc1nc2cccnc2n1-c1ccc(CC(=O)N2CCC3(CC2)OCCO3)cc1	102	-11	-15
Cc1nc2cccnc2n1CCNC(=O)Nc1cccc2ccccc12	101	39	27*
COC(=O)c1c(NC(=O)CCCOc2ccc(C)cc2)sc2c1CCCC2	95	.	.
O=C(O)c1cnc2ccccn2c1=O	102	90	27*
CN(CCOc1ccc(Cl)cc1)Cc1cc2c(cc1O)OCO2	103	-2	-7
Cc1cc(CNCc2ccc(CN3CCOCC3)cc2)c(C)n1-c1ccnn1C(C)C	93	12	0
O=C(O)CC1SC(=O)N(c2ccccc2)C1=O (stereo not drawn)	102	-22	4
CC1CCC2(CC1)NC(=O)N(NC(=S)NCc1ccc3c(c1)OCO3)C2=O (stereo not drawn)	103	67*	-29
COc1ccccc1N1CCN(C(=O)C(Cc2ccccc2)N2Cc3ccccc3C2=O)CC1 (stereo not drawn)	101	-18	-2
Cc1ccc(Cl)cc1NC(=O)C1=NCCN1	73*	0	-49
COc1ccc2oc(C(F)(F)C(F)(F)C(F)(F)C(F)F)cc(=O)c2c1	103	3	-14
SMILES	PV pol inh	Mtb MbtI inh	Mtb MenB inh
COc1ccc2c(c1OC)C(=O)OC2Nc1ncn[nH]1 (stereo not drawn)	.	0	-10
Cn1cnc2onc(C(=O)NC3CCCCC3)c2c1=O	100	1	-12
C=CCNC(=S)Nc1ccccc1	101	0	-19
N#C/C(=C/C=C/c1ccc(-c2cc(Cl)ccc2Cl)o1)C(N)=S	105	71	-21
CCOC(=O)CSc1nc(-c2ccccc2)ns1	93	52*	-2
N#C/C(C(N)=O)=C(/S)Nc1ccccc1	101	30	-16
C=CCn1c(Cc2ccc(O)c(Cl)c2)n[nH]c1=S	101	93*	-18
C=CCn1c(COc2cccc(C)c2)nnc1SCC(=O)NC(C)(C#N)C(C)C (stereo not drawn)	108	-9	-33
COc1ccc(Cc2nnc3n2N=C(c2ccc(C)c(C)c2)C(C)S3)cc1OC (stereo not drawn)	87*	47	-18
CCSc1nc2c(c(=O)n1C)C1(CCCCC1)Cc1ccccc1-2	105	.	-3
CC(=O)Nc1sc2c(c1CN(C)C)CCCC2	107	-6	-13
O=C1N/C(=N\Nc2ccccc2)S/C1=C\c1ccccc1	108	80*	-36
CCc1nnc(NC(=O)c2c(O)c3ccccc3[nH]c2=O)s1	102	-4	-49
COc1ccc(N=C2C(=O)Nc3ccc(Br)cc32)cc1	98	0	-3
N#CSC(C#N)Cc1ccccc1 (stereo not drawn)	98	83*	19
Brc1ccc(CNc2ccc3cn[nH]c3c2)s1	58*	-14	-37
NC(=S)Cc1nc(-c2ccccc2)cs1	97	10	-53
Cc1nn(C)cc1S(=O)(=O)N1CCN(c2ccccn2)CC1	100	-171	4
NS(=O)(=O)c1ccc(N2C(=O)CSC2=S)cc1	99	57*	-75
COc1ccc(C(=O)NCc2n[nH]c(=O)c3ccccc23)c(OC)c1	106	-4	-15
Cc1c(-c2ccccc2)sc(N)c1C(=O)N1CCCCC1	70*	84	-13
O=C(N/N=C1\C/C(=N\NC(=O)c2ccncc2)c2ccccc21)c1ccncc1	87*	-34	-206
NNC(=O)CCc1ccc(O)cc1	103	-4	-7

Screening results: PubChem BioAssay, ICCB-Longwood Screening Facility, Harvard Medical School
